According to PubChem BioAssay (NCI):
“And” between values parts separate entries of the source, which are not always exact repeats. Identical values can stand only once. The panel holds about 79,000 compounds, 15% with a hit somewhere; the sample as a whole holds those more often. Rule as the data show it: active = growth inhibition above about 70%; inactive = the rest.

Columns and labels:
[1] = NCI Yeast Anticancer Drug Screen. Data for the rad50 strain (AID 155);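 also: 0% = growth of vehicle-only cultures of the same strain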; settings: S. cerevisiae rad50 strain growth inhibition; at 50.0 µM; stronger effect = higher value
Summary of the method: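 Growth of the mutant yeast was measured after compound exposure and referenced to vehicle-treated cultures.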

[2] = NCI Yeast Anticancer Drug Screen. Data for the mec2-1 strain (AID 157); settings: S. cerevisiae mec2-1 strain, at 50.0 µM, stronger effect = higher value
Summary of the method: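 Test agents were screened against the mec2-1 yeast strain, with defined DNA repair or cell cycle alteration. Growth was scored as inhibition against vehicle-only controls.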

[3] = NCI Yeast Anticancer Drug Screen. Data for the sgs1 mgt1 strain (AID 161);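 also: 0% = growth of cultures given vehicle only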; settings: S. cerevisiae sgs1 mgt1 strain, at 50.0 µM, stronger effect = higher value
Summary of the method: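 Mutant yeast exposed to compound; growth scored against vehicle-only wells.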

[4] = NCI Yeast Anticancer Drug Screen. Data for the cln2 rad14 strain (AID 165);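 also: 0% = growth equal to vehicle treated cultures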; settings: S. cerevisiae cln2 rad14 strain, at 50.0 µM, stronger effect = higher value
Summary of the method: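 Growth of compound-exposed yeast (cln2 rad14 genotype) measured and expressed as inhibition relative to vehicle.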

[5] = NCI Yeast Anticancer Drug Screen. Data for the bub3 strain (AID 167); settings: S. cerevisiae bub3 mutant strain, at 50.0 µM, stronger effect = higher value
Summary of the method: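 Whole-cell yeast assay. The mutant strain was incubated with compounds, and growth inhibition was determined by comparison with vehicle-treated cells.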

[6] = NCI Yeast Anticancer Drug Screen. Data for the mlh1 rad18 strain (AID 175); settings: S. cerevisiae mlh1 rad18 strain growth inhibition; at 50.0 µM; stronger effect = higher value
Summary of the method: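 In this whole-cell yeast screen, a strain with altered DNA damage repair is challenged with compound, and its growth is measured against matched vehicle-treated controls.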

Measured: growth inhibition

C=CP(=O)(OCCCl)OCCCl
inactive: [1] 24.5% | [2] -0.7% | [3] 2.3% | [4] 18.1% | [5] -1.6% | [6] 12.9%

O.O.O=C(O)CC(=O)O.[NH-]C1CCCCC1[NH-].[Pt+2] (stereo unspecified)
inactive: [1] -25.4% | [2] -5.3% | [3] -20.4% | [4] -18.9% | [5] 2.75% | [6] -28.6%

COP(=O)(OC)C(N)CCSC (stereo unspecified)
inactive: [1] -25.1% | [2] -65.7% | [3] -61.8% | [4] 23.7% | [5] 17.1% | [6] -2.1%

Cc1ccc2[nH]c(=S)n(-c3ccc(Cl)cc3)c(=O)c2c1
inactive: [1] 9.3% | [2] 25.5% | [3] 29.9% | [4] 18.8% | [5] 24% | [6] -2.05%

CC(C)CCCC(C)CO[P+](=O)OCC(C)CCCC(C)C (stereo unspecified)
inactive: [1] 31.9% | [2] 7.4% | [3] 18.5% | [4] 20.4% | [5] 5.8% | [6] 1.25%

COc1ccc2[nH]cc(CN(C)C)c2c1
inactive: [1] 21.4% | [2] -7.6% | [3] -10.2% | [4] 5.3% | [5] -6.35% | [6] 18.6%

CC(C)OC(=O)C(C)Br (stereo unspecified)
inactive: [1] -0.1% | [2] -3.05% | [3] -8.35% | [4] 3% | [5] 3.1% | [6] 1.15%

NNc1c(C(N)=O)c2c(N)ncnc2n1C1OC(CO)C(O)C1O (stereo unspecified)
inactive: [1] -0.6% | [2] 37.8% | [3] 4.9% | [4] 10.5% | [5] 4.55% | [6] 19.9%

NC(CCP(=O)(O)O)C(=O)O (stereo unspecified)
inactive: [1] 1.1% and -34.8% | [2] -3.5% and -15.6% | [3] -5.6% and -33.7% | [4] -3.25% and 6.1% | [5] 7.7% and -23.5% | [6] -5.75% and -18.1%

O=C1C2C(C(=O)N1c1ccc(O)cc1)C1(Cl)C(Cl)=C(Cl)C2(Cl)C1(Cl)Cl (stereo unspecified)
inactive: [1] -0.45% | [2] -11.8% | [3] 1.9% | [4] -0.1% | [5] -19.6% | [6] 1%

C=C1CCC2CC1C2(C)C (stereo unspecified)
inactive: [1] 5.95% and 13.7% and -4.1% | [2] 0.75% and -4.25% and -15.2% | [3] 6.5% and -6.65% and -29.8% | [4] 9.45% and -27% and 2.6% | [5] 10.3% and 0.05% and -6.7% | [6] 21.4% and 2.7% and -10.2%
